Reference: ChEMBL document CHEMBL1961873, “Compounds: GSK PKIS; Assays: Nanosyn kinase panel” (2012)

Columns and labels:
[1] = molecular target: T1, Serine/threonine-protein kinase D2 (Homo sapiens) (UniProt Q9BZL6); conditions: at 1 µM;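 note: mean value of PRKD2 inhibition, from the GSK PKIS screening panel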
T1 sequence (whole entry): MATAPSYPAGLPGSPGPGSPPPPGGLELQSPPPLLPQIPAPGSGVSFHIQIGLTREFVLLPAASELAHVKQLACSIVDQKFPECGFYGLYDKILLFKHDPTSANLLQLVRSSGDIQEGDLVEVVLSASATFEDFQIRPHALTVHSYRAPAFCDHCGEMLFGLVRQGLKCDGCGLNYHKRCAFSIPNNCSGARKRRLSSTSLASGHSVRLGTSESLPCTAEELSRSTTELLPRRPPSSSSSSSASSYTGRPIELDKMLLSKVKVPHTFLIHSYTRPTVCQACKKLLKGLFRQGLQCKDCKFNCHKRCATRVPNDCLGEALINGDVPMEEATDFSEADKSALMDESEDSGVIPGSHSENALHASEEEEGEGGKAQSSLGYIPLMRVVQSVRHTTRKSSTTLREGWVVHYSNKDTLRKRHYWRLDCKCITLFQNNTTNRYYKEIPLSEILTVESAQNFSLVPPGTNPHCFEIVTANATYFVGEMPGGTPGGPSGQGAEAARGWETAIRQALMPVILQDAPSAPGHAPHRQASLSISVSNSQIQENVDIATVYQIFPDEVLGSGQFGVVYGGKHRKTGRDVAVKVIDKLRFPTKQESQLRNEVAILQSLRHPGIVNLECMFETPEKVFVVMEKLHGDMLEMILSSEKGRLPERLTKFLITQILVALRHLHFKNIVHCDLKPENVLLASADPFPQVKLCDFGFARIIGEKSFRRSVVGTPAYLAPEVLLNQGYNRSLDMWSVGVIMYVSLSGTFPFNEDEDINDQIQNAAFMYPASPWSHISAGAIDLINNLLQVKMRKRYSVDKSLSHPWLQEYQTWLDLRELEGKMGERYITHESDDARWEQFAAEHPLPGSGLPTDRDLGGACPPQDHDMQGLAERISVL

[2] = molecular target: T2, Serine/threonine-protein kinase D3 (Homo sapiens) (UniProt O94806); conditions: at 0.1 µM
T2 sequence (whole entry): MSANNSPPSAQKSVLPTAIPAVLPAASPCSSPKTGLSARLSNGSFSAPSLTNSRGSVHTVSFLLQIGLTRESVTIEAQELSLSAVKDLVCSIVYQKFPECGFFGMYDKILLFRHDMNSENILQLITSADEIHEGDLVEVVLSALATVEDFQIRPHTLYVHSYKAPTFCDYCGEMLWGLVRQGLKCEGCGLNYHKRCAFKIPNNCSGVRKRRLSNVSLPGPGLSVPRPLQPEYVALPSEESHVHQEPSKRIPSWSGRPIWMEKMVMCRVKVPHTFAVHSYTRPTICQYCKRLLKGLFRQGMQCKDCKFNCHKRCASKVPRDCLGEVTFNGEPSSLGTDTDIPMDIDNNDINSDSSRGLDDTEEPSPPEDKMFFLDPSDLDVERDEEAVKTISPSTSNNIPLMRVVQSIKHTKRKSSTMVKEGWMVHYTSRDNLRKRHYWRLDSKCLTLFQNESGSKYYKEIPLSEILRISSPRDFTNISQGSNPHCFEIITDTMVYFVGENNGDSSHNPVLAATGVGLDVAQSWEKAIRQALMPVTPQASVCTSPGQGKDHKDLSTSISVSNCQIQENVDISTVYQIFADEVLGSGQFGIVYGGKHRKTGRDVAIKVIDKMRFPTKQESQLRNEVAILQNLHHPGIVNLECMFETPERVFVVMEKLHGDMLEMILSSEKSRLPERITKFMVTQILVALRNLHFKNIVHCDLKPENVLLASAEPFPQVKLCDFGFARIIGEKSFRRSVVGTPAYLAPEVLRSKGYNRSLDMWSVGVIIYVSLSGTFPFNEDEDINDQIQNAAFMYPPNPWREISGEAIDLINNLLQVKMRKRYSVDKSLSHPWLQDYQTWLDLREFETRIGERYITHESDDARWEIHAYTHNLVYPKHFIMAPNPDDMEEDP

[3] = molecular target: T2, Serine/threonine-protein kinase D3 (Homo sapiens); conditions: at 1 µM
[4] = molecular target: T3, cGMP-dependent protein kinase 1 (Homo sapiens) (UniProt Q13976); conditions: at 0.1 µM
T3 sequence (whole entry): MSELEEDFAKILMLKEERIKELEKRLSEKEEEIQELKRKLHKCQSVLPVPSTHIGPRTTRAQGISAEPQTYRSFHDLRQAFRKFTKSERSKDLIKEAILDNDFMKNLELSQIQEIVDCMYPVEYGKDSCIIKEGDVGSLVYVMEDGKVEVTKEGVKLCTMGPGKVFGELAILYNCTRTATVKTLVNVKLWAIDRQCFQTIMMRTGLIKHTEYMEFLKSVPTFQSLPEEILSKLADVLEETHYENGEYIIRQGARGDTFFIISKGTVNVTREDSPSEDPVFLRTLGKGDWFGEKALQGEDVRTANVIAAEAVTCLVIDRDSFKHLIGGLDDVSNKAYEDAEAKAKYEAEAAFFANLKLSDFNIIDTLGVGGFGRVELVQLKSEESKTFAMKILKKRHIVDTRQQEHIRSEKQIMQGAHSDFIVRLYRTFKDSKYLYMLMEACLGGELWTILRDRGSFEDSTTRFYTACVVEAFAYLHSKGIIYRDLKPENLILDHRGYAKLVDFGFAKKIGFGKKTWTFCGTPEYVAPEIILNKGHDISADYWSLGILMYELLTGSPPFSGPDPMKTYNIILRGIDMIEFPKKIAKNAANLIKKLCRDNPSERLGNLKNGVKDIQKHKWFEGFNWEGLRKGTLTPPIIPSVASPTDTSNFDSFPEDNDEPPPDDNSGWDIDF

[5] = molecular target: T3, cGMP-dependent protein kinase 1 (Homo sapiens); conditions: at 1 µM
[6] = molecular target: T4, cGMP-dependent protein kinase 2 (Homo sapiens) (UniProt Q13237); conditions: at 0.1 µM
T4 sequence (whole entry): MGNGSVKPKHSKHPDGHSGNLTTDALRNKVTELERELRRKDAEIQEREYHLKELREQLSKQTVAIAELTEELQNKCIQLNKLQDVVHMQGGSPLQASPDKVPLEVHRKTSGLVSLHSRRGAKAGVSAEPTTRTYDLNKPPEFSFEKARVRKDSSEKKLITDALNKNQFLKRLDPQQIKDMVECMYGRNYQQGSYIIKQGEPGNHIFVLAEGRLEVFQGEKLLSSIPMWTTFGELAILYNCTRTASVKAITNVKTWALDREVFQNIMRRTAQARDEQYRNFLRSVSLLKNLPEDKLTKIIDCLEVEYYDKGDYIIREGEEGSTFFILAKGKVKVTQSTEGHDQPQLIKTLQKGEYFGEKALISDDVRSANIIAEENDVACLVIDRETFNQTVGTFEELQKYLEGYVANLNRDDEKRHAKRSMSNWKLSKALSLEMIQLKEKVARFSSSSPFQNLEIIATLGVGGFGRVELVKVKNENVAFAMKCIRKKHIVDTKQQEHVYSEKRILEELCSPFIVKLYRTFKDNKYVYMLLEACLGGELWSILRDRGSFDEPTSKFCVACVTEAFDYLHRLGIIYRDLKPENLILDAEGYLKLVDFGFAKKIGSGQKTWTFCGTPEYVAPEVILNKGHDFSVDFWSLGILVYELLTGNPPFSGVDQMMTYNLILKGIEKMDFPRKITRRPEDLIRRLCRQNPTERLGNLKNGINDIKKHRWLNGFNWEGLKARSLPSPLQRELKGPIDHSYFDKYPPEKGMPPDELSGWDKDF

[7] = molecular target: T4, cGMP-dependent protein kinase 2 (Homo sapiens); conditions: at 1 µM
[8] = molecular target: T5, cAMP-dependent protein kinase catalytic subunit PRKX (Homo sapiens) (UniProt P51817); conditions: at 0.1 µM
T5 sequence (whole entry): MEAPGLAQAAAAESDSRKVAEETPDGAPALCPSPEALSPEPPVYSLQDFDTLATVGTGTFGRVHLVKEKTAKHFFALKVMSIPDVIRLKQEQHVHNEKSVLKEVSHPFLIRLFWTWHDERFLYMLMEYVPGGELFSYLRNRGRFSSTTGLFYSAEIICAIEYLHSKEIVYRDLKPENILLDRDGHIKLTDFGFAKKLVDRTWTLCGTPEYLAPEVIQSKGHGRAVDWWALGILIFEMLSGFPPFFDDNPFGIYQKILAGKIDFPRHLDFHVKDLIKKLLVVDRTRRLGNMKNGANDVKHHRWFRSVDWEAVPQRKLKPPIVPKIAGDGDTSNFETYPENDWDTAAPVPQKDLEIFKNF

[9] = molecular target: T5, cAMP-dependent protein kinase catalytic subunit PRKX (Homo sapiens); conditions: at 1 µM
[10] = molecular target: Rho-associated protein kinase 1 (Homo sapiens) (UniProt Q13464); conditions: at 0.1 µM;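 note: values are mean percent inhibition of ROCK1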
Chain of Rho-associated protein kinase 1 (Homo sapiens) (Q13464 2-1354 limits assumed): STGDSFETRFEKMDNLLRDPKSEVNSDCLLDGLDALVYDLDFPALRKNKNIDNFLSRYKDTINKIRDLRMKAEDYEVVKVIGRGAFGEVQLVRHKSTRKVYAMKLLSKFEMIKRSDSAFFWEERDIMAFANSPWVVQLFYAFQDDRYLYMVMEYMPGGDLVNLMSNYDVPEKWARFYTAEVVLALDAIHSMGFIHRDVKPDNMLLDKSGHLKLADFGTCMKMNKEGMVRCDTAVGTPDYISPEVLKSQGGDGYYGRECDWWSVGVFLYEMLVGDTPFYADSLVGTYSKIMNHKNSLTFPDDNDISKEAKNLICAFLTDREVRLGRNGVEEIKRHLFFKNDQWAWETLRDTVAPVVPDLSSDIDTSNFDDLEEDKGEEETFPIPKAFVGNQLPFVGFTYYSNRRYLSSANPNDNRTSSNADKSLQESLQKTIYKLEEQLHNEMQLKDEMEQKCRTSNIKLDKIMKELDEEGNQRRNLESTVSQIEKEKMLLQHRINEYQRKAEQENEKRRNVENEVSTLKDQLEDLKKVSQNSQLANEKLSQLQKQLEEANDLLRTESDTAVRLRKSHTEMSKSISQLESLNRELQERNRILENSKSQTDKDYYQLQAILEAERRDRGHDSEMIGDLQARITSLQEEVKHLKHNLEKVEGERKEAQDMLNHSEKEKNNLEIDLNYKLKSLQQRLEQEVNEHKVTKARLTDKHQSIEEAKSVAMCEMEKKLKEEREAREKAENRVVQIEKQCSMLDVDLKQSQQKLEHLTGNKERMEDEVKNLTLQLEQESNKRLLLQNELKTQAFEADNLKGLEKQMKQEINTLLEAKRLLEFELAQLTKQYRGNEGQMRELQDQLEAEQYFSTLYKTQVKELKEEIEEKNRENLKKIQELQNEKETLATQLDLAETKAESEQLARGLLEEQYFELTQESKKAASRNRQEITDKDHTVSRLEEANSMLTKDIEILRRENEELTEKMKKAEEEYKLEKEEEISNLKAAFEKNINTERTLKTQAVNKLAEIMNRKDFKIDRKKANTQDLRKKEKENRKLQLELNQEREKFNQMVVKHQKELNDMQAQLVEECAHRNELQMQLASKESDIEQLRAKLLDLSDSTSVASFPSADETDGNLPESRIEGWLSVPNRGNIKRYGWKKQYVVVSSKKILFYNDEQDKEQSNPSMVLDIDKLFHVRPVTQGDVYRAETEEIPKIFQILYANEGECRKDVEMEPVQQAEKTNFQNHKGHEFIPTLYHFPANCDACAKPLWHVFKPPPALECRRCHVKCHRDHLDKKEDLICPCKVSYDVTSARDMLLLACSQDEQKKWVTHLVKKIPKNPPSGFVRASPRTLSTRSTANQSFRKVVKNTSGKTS

Structure (SMILES)	inhibition [1] [%]	inhibition [2] [%]	inhibition [3] [%]	inhibition [4] [%]	inhibition [5] [%]	inhibition [6] [%]	inhibition [7] [%]	inhibition [8] [%]	inhibition [9] [%]	inhibition [10] [%]
CN1CCC(C(=O)Nc2n[nH]c3nnc(-c4ccccc4)cc23)CC1	6.42	4.65	5.47	3.6	5.14	2.49	4.4	3.15	6.09	7.45
O=C1NC(=O)C(c2ccccc2Cl)=C1Nc1cccc(O)c1	2.71	2.73	2.86	2.17	3.29	1.54	4.57	2.14	4.07	3.29
Nc1nc(-c2ccc3c(c2)C(=Cc2cc(Br)c(O)c(Br)c2)C(=O)N3)cs1	-1.39	-1.58	-1.34	0.42	1.43	-0.63	1.49	-0.49	0.42	-0.08
Cc1ccc(NC(=O)c2ccnc(N3CCCC3)c2)cc1-c1ccc(C(=O)NCC2CC2)cc1	9.48	3.21	10.1	2.12	6.39	3.92	6.54	1.47	2.53	10
Nc1nc(-c2ccccn2)c(-c2ccc3ncccc3n2)s1	3.27	3.61	3.13	0.89	3.86	1.67	6	1.03	1.92	0.46
COc1cc2ncn(-c3cc(O[C@H](C)c4ccccc4Cl)c(C(N)=O)s3)c2cc1OC	4.06	2.93	2.62	3.62	4.56	3.5	5.66	2.91		1.18
Cc1nn(C)c2cc(N(C)c3ccnc(Nc4cccc(S(N)(=O)=O)c4)n3)ccc12	4.2	2.9	3.56	4.25	6.59	2.42	5.81	2.89	5.35	1.17
NC(=O)c1ccc(-c2nc(-c3ccccn3)c(-c3ccc4c(c3)OCO4)[nH]2)cc1	6.06	2.14	5.59	0.18	3.55	1.83	3.18	1.66	2.01	0.07
Cc1cccc(-c2n[nH]cc2-c2ccc3ncccc3n2)n1	46.9	2.2	30.5	1.36	0.89	0.94	0.72	0.91	1.8	0.48
Cn1cc(C=C2C(=O)Nc3cccnc32)c2ccccc21	9.92	3.79	10.3	1.8	3.04	1.83	3.03	0.64	0.1	1.45
CN(C)c1cc2c(Nc3ccc4nc(Cc5ccccc5)[nH]c4c3)ncnc2cn1	5.15	5.52	6.09	5.01	6.25	2.1	4.22	2.16	2.25	5.7
COc1ccc2cc(-c3c(-c4ccncc4)nc(-c4ccc([S+](C)[O-])cc4)n3C)ccc2c1 (centres undefined)	4.99	3.54	4.91	1.31	4.18	2.83	4.08	1.36	-0.32	0.49
CCCN1CCC(Oc2cc(Nc3nc(Nc4cccc(F)c4C(N)=O)c4cc[nH]c4n3)c(OC)cc2Cl)CC1	8.74	0.21	17.1	1.4	3.67	0.8	3.46	7.71	7.12	0.94
NCc1ccc(-c2nc(-c3ccc(Cl)c(O)c3)c(-c3ccncc3)[nH]2)cc1	4.23	0.72	1.93	0.03	2.4	-0.25	3.58	-0.67	-2.14	-0.61
CCn1c(-c2nonc2N)nc2c(C#CC(C)(C)O)nc(OC[C@@H](N)c3ccccc3)cc21	8.54	-0.8	8.35	17.7	63.5	35.9	73.3	78.2	79.3	5.46
CC(C)=Cc1cccc2c1/C(=N/Nc1ccc(S(N)(=O)=O)cc1)C(=O)N2	12.2	1.39	8.68	1.14	4.69	1.13	7.29	1.11	1.36	1.3
O=C1NC(=O)C(c2ccc(Cl)cc2)=C1Nc1ccc(Cl)c(C(=O)O)c1	-0.34	-1.37	-0.38	-0.49	-0.47	-1.52	-0.68	-1.61	-1.33	-0.15
